These results are taken from PubChem BioAssay (NCATS).

The target in experiment [1] is Protein phosphatase 1D (Homo sapiens) (UniProt O15297). The experiment is described as follows: RapidFire Mass Spectrometry qHTS Assay for Modulators of WT P53-Induced Phosphatase 1 (WIP1) (AID 1347424; active = well fitted curve in the direction sought with a large enough effect; an effect the other way counts as inactive or inconclusive;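 note: series mostly up to about 63 µM; plate controls were DMSO wells for no effect and GSK830371 inhibitor control at 10 µM for full effect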). Summed up:
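RapidFire MS readout of dephosphorylated VEPPL-S-QETFS product, with 1 uM isotope-labelled peptide standard. Reaction: 10 nM WIP1, 2 uM phosphopeptide substrate, 5 min, room temperature, after 1 h compound preincubation; stopped with 0.5% formic acid.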
Background: qHTS replaces the single test concentration by a dilution series.

Experiment [2] shares this target. The experiment can be described thus: Rhodamine-PBP qHTS Assay for Modulators of WT P53-Induced Phosphatase 1 (WIP1) (AID 1347425; active = well fitted curve in the direction sought with a large enough effect; an effect the other way counts as inactive or inconclusive; note: % of control where 0% means no effect). Summed up:
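The read-out is the change in Rhodamine-PBP fluorescence (f1 - f0, ex 525/em 598 nm) as Pi is released, read each minute for 11 min. Final reaction: 5 nM WIP1, 10 uM phosphopeptide VEPPL-pS-QETFS, 10 uM Rh-PBP, 50 mM Tris-HCl pH 7.5, 30 mM MgCl2. Compound was preincubated with enzyme for 1 hour at room temperature.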

The nature of experiment [3]: Primary qHTS for Huh7 cytotoxicity: counterscreen for inhibitors of MERS-S pseudotyped particle cell entry (AID 1479147). For activity change, negative = cytotoxicity: % is set by controls: 0 for no effect and ±100 for the full control effect.
Experiment [4] can be described thus: Primary qHTS for inhibitors of MERS-S pseudo-typed particle cell entry (AID 1479149). Note: nearly all actives have a fitted effect of over 60% in size. Note: potency is the fitted concentration of half-maximal effect.
Experiment [5] can be described thus: Primary qHTS for Vero E6 cytotoxicity: counterscreen for inhibitors of SARS-S pseudo-typed particle cell entry (AID 1479150). For activity change, negative = cytotoxicity: % is set by controls: 0 for no effect and ±100 for the full control effect.
Experiment [6] can be described thus: Primary qHTS for inhibitors of SARS-S pseudo-typed particle cell entry (AID 1479145). For activity change, negative = inhibition: series mostly up to about 57 µM; % is set by controls: 0 for no effect and ±100 for the full control effect. Note: nearly all actives have a fitted effect of over 45% in size. Note: potency is the fitted concentration of half-maximal effect.
Experiment [7] in a line: qHTS to identify inhibitors of the type 1 interferon - major histocompatibility complex class I in skeletal muscle: primary screen against the NCATS Mechanism Interrogation Plate v5.0 (MIPE) Libary (AID 1347411; active = well fitted curve in the direction sought with a large enough effect; an effect the other way counts as inactive or inconclusive;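 note: plate controls were vehicle for no effect and reference inhibitor for full effect; nearly all actives have a fitted effect of over 65% in size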). Summed up:
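HLA-B HiBit myoblasts, dexamethasone-free medium + 4 ng/ml IFN-b, 24 h compound, 11-pt 1:3 from 46 uM final. Readout: Nano-Glo HiBiT lytic luminescence after 10 min lysis, RT.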

Experiment [8] in a line: qHTS to identify inhibitors of the type 1 interferon - major histocompatibility complex class I in skeletal muscle: primary screen against the NCATS Pharmaceutical Collection (AID 1347407; active = well fitted curve in the direction sought with a large enough effect; an effect the other way counts as inactive or inconclusive;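 note: luminescence of HiBiT knocked into endogenous HLA-B as interferon-induced MHC class I level; % is set by controls: 0 for no effect and ±100 for the full control effect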). Summed up:
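Cells were seeded with 4 ng/ml IFN-beta, incubated 1 h, then dosed with compounds over eight 1:5 steps up to 46 uM final. After 24 h at 37 C, HiBiT lytic reagent was added and luminescence read after 10 min lysis in the dark.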

Results filed as inconclusive are left out. Unmarked numbers belong to inactive results. The source made the active and inactive calls. Unless noted, calls come from the whole dose curve.

Sequence of Protein phosphatase 1D (Homo sapiens) (O15297 whole entry, looked up): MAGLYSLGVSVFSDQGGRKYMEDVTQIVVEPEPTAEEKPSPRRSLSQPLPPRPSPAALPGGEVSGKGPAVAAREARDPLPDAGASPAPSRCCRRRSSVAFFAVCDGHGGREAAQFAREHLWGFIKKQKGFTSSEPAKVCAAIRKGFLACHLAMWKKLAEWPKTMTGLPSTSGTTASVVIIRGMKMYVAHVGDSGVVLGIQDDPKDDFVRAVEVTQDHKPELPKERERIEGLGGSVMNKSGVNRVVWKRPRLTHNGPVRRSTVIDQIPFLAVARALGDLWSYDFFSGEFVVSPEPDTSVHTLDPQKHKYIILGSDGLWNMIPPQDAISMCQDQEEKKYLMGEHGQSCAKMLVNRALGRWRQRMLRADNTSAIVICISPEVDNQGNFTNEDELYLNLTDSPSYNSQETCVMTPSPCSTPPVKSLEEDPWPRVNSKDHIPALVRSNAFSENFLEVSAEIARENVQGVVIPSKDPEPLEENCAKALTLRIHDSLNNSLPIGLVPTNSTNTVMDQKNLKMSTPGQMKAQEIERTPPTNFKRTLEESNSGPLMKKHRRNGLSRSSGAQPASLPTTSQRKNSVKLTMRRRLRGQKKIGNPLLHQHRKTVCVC

For the molecule `CCOP(=S)(OCC)Oc1ccc2c(C)c(Cl)c(=O)oc2c1`, the Potency result in experiment [1], in experiment [3], in experiment [4] and in experiment [5] was “inactive” each time. Moreover, in experiment [2], the molecule was called inactive.

For the molecule `C[C@]12C=CC(=O)C=C1CC[C@@H]1[C@@H]2[C@@H](O)C[C@@]2(C)[C@H]1CC[C@]2(O)C(=O)CO`, the Potency result in experiment [6], in experiment [3], in experiment [4] and in experiment [5] was “inactive” in each case.

On to `CC(C)C(=O)c1c(C(C)C)nn2ccccc12`, for which the Potency entry in experiment [6], in experiment [3], in experiment [4] and in experiment [5] was “inactive” each time.

Take `NS(=O)(=O)c1cc2c(cc1Cl)NC(CC1CCCC1)NS2(=O)=O` (centres undefined): the Potency entry in experiment [6], in experiment [3], in experiment [4] and in experiment [5] was “inactive” throughout.

In the case of `Cc1nnc(SCC2=C(C(=O)O)N3C(=O)[C@@H](NC(=O)Cn4cnnn4)[C@H]3SC2)s1`, the Potency entry in experiment [6], in experiment [3], in experiment [4] and in experiment [5] was “inactive” in each case.

In the case of `C[C@]12CC[C@@H]3c4ccc(OC(=O)N(CCCl)CCCl)cc4CC[C@H]3[C@@H]1CC[C@@H]2OP(=O)(O)O`, the Potency result in experiment [7], in experiment [3], in experiment [4] and in experiment [5] was “inactive” in each case.

As to `COc1cccc2c1C(=O)c1c(O)c3c(c(O)c1C2=O)C[C@@](O)(C(=O)CO)C[C@@H]3O[C@H]1C[C@H](N)[C@@H](O)[C@H](C)O1`, the Potency in experiment [6] is 10 µM (active).

In the case of `O=C(O)c1cc(=O)[nH]c(=O)[nH]1`, the Potency result in experiment [6], in experiment [3], in experiment [4] and in experiment [5] was “inactive” each time.

As for `CC(=O)Nc1ccccc1`, the Potency result in experiment [6], in experiment [3], in experiment [4] and in experiment [5] was “inactive” in each case.

For `O=c1c(C2CC(c3ccc(-c4ccc(Br)cc4)cc3)Cc3ccccc32)c(O)sc2ccccc12` (centres undefined), in experiment [6], the Potency was 25.1 µM (active). Besides, in experiment [3], the Potency result was “inactive”.

Turning to `Cc1cnc(NC(=O)C2=C(O)c3ccccc3S(=O)(=O)N2C)s1`, the Potency result in experiment [6], in experiment [3] and in experiment [4] was “inactive” in each case.

On to `CN1CC[C@]23c4c5ccc(O)c4O[C@H]2[C@@H](O)C=C[C@H]3[C@H]1C5`, for which the Potency entry in experiment [1] was “inactive”. Moreover, the call in experiment [2] was inactive.

For the molecule `CCn1cc(C(=O)O)c(=O)c2cnc(N3CCCC3)nc21`, in experiment [6], the activity change, negative = inhibition is -4.52% [at 11.4 µM]. The outcome in experiment [3], in experiment [4] and in experiment [5] was “inactive [at 11.4 µM]” each time.

Regarding `CCOc1cc(OCC)c(C(=O)CCC(=O)O)cc1OCC`, the Potency entry in experiment [6], in experiment [3], in experiment [4] and in experiment [5] was “inactive” each time.

As to `O=C(O)Cc1sc(-c2ccccc2)nc1-c1ccc(Cl)cc1`, the Potency entry in experiment [6], in experiment [3], in experiment [4] and in experiment [5] was “inactive” each time.

As to `CC(C)(C)c1ccc(O)cc1`, the Potency entry in experiment [1], in experiment [6] and in experiment [4] was “inactive” throughout. Also, in experiment [2], the molecule was classed as inactive.

For `COc1cc(/C=C/C(=O)O[C@H]2CC[C@]34C[C@]35CC[C@]3(C)[C@@H]([C@H](C)CCC=C(C)C)CC[C@@]3(C)[C@@H]5CC[C@H]4C2(C)C)ccc1O`, the Potency result in experiment [6], in experiment [3], in experiment [4] and in experiment [5] was “inactive” each time.

For the molecule `O=C1O[C@H](CO)[C@@H](O)[C@H](O)[C@H]1O`, the Potency result in experiment [6], in experiment [3], in experiment [4] and in experiment [5] was “inactive” throughout.

`CN(CC1(C)CCCO1)S(=O)(=O)c1ccc(Cl)c(S(N)(=O)=O)c1` (centres undefined): the Potency result in experiment [6], in experiment [3], in experiment [4] and in experiment [5] was “inactive” each time.

For the molecule `C[C@]12CC[C@H]3[C@@H](CCC4=CC(=O)CC[C@@H]43)[C@@H]1CC[C@@H]2OC(=O)CCc1ccco1`, the Potency result in experiment [1], in experiment [6], in experiment [3], in experiment [4] and in experiment [5] was “inactive” each time.

As for `COP(=S)(OC)Oc1cc(Cl)c(Cl)cc1Cl`, the Potency result in experiment [1], in experiment [6], in experiment [3], in experiment [4] and in experiment [5] was “inactive” in each case. Besides, the molecule was classed as inactive in experiment [2].

`C[C@@H](N)[C@@H](O)c1ccccc1`: the Potency result in experiment [1], in experiment [6], in experiment [3], in experiment [4] and in experiment [5] was “inactive” throughout. In addition, the molecule was classed as inactive in experiment [2].

Turning to `COP(=S)(OC)SCN1C(=O)c2ccccc2C1=O`, the Potency result in experiment [8], in experiment [1], in experiment [3], in experiment [4] and in experiment [5] was “inactive” each time.

For the molecule `CC[C@@]1(O)C(=O)OCc2c1cc1n(c2=O)Cc2c-1nc1ccccc1c2/C=N/OC(C)(C)C`, the Potency result in experiment [6], in experiment [3] and in experiment [4] was “inactive” in each case.

For the molecule `COc1ccc(C(=O)c2ccccc2)c(O)c1`, the Potency entry in experiment [6], in experiment [3], in experiment [4] and in experiment [5] was “inactive” each time.

With `O=C(O)c1cccnc1`, the Potency entry in experiment [6], in experiment [3], in experiment [4] and in experiment [5] was “inactive” throughout.

As for `O=C1c2ccccc2C(=O)c2c1ccc(O)c2O`, the Potency result in experiment [6], in experiment [3], in experiment [4] and in experiment [5] was “inactive” in each case.

With `CC(C)C[C@H](CN)CC(=O)O`, the Potency entry in experiment [7] was “inactive”.

In the case of `CSCC[C@H](NC(=O)[C@H](Cc1ccc(OS(=O)(=O)O)cc1)NC(=O)[C@@H](N)CC(=O)O)C(=O)NCC(=O)N[C@@H](Cc1c[nH]c2ccccc12)C(=O)N[C@@H](CCSC)C(=O)N[C@@H](CC(=O)O)C(=O)N[C@@H](Cc1ccccc1)C(N)=O`, the Potency result in experiment [6], in experiment [3], in experiment [4] and in experiment [5] was “inactive” each time.

On to `CCO[C@H](Cc1ccc(OCCc2ccc(OS(C)(=O)=O)cc2)cc1)C(=O)O`, for which the Potency result in experiment [6], in experiment [3], in experiment [4] and in experiment [5] was “inactive” in each case.

For the molecule `CC(=O)O[C@@H]1CC2C3CCc4cc(OC(=O)c5ccccc5)ccc4C3CCC2(C)[C@H]1OC(C)=O` (some centres undefined), the Potency result in experiment [6], in experiment [3], in experiment [4] and in experiment [5] was “inactive” in each case.

Take `CN(C)CCc1c[nH]c2ccc(Cn3cncn3)cc12`: the Potency result in experiment [6], in experiment [3], in experiment [4] and in experiment [5] was “inactive” throughout.

As to `Cc1c[nH]c2ccccc12`, the Potency result in experiment [6], in experiment [3], in experiment [4] and in experiment [5] was “inactive” throughout.

Take `CCCCOCCOC(=O)c1cccnc1`: the Potency entry in experiment [6], in experiment [3], in experiment [4] and in experiment [5] was “inactive” each time.

`CCCCCCOc1ccccc1C(N)=O`: the Potency result in experiment [6], in experiment [3] and in experiment [5] was “inactive” in each case. Besides, the Potency in experiment [4] was 20 µM (active).

On to `NC(N)=NCCN1CCCCCCC1`, for which the outcome in experiment [6], in experiment [3] and in experiment [4] was “inactive [at 0.573 µM]” in each case. Further, the activity change, negative = cytotoxicity in experiment [5] is 3.58% [at 0.573 µM].
